# Screening data as filed in PubChem BioAssay.
# KDM5B inh = Primary screen for KDM5B Histone Demethylases FDH-coupled qHTS. 220,000 compounds, 2.6% hits. KDM5B demethylase, FDH-coupled NADH fluorescence (FDH is formaldehyde dehydrogenase). Potency, µM (titrated, usually from 57.7 µM), usual class: inhibitors. AID 1347165, 2019; note: potency is the fitted concentration of half-maximal effect; 0% is about no effect; nearly all actives have a fitted effect of over 70% in size
# Target sequence (Q9UGL1 whole entry, looked up): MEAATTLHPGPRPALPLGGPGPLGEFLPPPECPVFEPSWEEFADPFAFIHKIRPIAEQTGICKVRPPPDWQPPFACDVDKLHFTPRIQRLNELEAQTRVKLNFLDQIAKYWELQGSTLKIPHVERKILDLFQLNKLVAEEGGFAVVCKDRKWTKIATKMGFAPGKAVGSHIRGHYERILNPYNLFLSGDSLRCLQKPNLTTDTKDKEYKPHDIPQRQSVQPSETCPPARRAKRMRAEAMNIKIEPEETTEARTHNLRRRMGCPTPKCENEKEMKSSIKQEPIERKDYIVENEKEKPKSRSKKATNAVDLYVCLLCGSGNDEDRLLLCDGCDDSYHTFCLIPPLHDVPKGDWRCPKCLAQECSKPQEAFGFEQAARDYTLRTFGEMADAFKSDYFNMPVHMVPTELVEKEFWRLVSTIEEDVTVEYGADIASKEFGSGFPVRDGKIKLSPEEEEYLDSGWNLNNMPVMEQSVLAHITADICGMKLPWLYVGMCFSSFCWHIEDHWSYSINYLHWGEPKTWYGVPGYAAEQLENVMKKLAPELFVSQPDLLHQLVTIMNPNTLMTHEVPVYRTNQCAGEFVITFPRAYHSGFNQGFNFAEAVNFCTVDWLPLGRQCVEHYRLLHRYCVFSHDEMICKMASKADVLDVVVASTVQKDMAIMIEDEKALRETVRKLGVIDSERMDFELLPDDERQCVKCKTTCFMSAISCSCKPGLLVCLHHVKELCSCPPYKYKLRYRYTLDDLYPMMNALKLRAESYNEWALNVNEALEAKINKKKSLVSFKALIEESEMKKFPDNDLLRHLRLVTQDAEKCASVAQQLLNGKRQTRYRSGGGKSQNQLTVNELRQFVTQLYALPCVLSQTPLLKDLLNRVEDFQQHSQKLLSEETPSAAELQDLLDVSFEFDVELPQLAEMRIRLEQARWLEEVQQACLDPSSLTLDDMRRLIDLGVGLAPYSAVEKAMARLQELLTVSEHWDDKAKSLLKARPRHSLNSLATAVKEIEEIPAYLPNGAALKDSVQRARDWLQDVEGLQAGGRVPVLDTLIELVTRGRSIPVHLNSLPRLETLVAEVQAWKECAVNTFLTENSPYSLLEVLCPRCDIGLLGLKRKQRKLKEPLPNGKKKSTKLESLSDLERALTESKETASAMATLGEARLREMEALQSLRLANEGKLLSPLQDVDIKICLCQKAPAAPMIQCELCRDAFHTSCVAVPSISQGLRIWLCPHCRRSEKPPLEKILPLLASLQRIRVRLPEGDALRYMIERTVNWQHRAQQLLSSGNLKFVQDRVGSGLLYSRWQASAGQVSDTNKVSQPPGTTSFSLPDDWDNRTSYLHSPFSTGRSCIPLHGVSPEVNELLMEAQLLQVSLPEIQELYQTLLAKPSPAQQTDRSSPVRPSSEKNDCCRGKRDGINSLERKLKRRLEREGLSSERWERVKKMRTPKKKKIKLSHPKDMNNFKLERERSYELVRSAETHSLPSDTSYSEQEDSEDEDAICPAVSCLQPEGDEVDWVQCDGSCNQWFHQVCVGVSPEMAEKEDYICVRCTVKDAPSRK
#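 Measured: NADH fluorescence change, 30 min, RT. System: KDM5BΔAP 200 nM final, H3K4me3 peptide, α-KG, Fe(II), ascorbate, NAD⁺ plus FDH, pH 7.5 HEPES. Compounds: titrated, 10 min pre-incubation with enzyme.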
# SNCA expr inhib = Primary qHTS assay for inhibitors of alpha-synuclein gene (SNCA) expression. Potency, µM (doses to about 57.2 µM), for the others: top-dose activity change, negative = inhibition, hits mostly inhibitors. 140,000 compounds, 0.17% hits. AID 1671194, 2021. HEK-293 SNCA-luciferase knock-in, luminescence, 24 h;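 note: potency is the fitted concentration of half-maximal effect; plate controls were DMSO cells for no effect and cell-free wells for full effect; nearly all actives have a fitted effect of over 45% in size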
# SNCA viab count = GF-AFC viability counterscreen for inhibitors of alpha-synuclein gene (SNCA) expression; HEK-293-SNCA-luc viability, GF-AFC fluorescence, 24 h; Potency, µM (doses to about 57.1 µM), for inactives: at the highest dose activity change, negative = cytotoxicity, most hits filed as cytotoxic; 150,000 compounds, 0.12% hits; AID 1671193, 2021;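 note: potency is the fitted concentration of half-maximal effect; 0% = DMSO-treated cells and -100% = medium-only wells without cells; nearly all actives have a fitted effect of over 30% in size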
#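 Cytotoxicity counterscreen: after 24 h compound treatment of genome-edited SNCA-luciferase HEK-293 cells, live-cell protease substrate GF-AFC read by fluorescence after 30 min; activity scaled between DMSO (0%) and medium-only (-100%), curves Hill-fitted.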
# IP6K1 inh = Primary qHTS assay for small molecule inhibitors of Inositol hexaphosphate kinase 1 (IP6K1); Inositol hexakisphosphate kinase 1 (Homo sapiens), Q92551; activity change, % (series mostly up to about 58 µM); IP6K1 kinase, ADP-Glo luminescence, 2 h; active compounds read low; AID 1645851, 2021; 140,000 compounds, 0.81% hits; in the data active = activity change below about -25%; note: % is set by controls: 0 for no effect and ±100 for the full control effect
#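 ADP-Glo luminescence measures ADP made by human IP6K1 during a 2 h RT reaction with ATP/IP6 (mix at 1.3 mM/130 uM); top library doses 57.5 and 19.1 uM final.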
# The depositor's hits bear a star; i = inactive; ? = inconclusive; · = no result shown; ! = not active in a repeat; [ ] = remark or other dose. Compounds with a hit are over-represented: about 2.8% of the library has one in this group of screens. Unless noted, calls come from the whole dose curve; as a rule, active = well fitted curve in the direction sought with a large enough effect; inconclusive = small, poorly fitted or top-dose-only effect, or another doubt; inactive = no such curve, though single readings can be large; an effect the other way counts as inactive or inconclusive.
SMILES,KDM5B inh,SNCA expr inhib,SNCA viab count,IP6K1 inh
CN(C)C(=O)N1CCC2(CC1)CN(C(=O)c1ccnc(N)c1)Cc1ccccc1O2,79.4µM*,-12.0%,2.4%,-2.4
COc1cc(-c2onc(C)c2C(=O)NCCc2cccs2)cc(OC)c1OC,22.4µM*,30.1%,0.3%,-1.4
O=C(c1ccncc1)N1CCC(N2CC3CC(C2)[C@H]2CCCC(=O)N2C3)CC1 (stereo partly specified),17.8µM*,10.1%,-0.7%,8.3
CN(C)C[C@@H]1CN(c2ccncn2)C[C@H]1NC(=O)c1cccc2[nH]ccc12,i,-8.6%,6.4%,0.4
O=c1c2nc(-c3ccc(O)c(F)c3)ccc2ncn1Cc1ccccn1,?,13.4%[87.6 µM],-15.7%[87.6 µM],8.9
O=C(NCc1ccncc1)c1cc(-c2ccncc2)nc2ccccc12,i,·,·,·
COc1ccc(C(=O)NCCn2ccn3nc(-c4ccc(F)cc4)cc3c2=O)cn1,25.1µM*,-15.2%,-5.3%,0.4
CN1CCC(NC(=O)C2(C)CCc3cnc(N4CCOCC4)nc32)CC1 (stereo unspecified),35.5µM*,?,13.0%[87.6 µM],9.0
CC(C)CCNC(=O)C12CC3CC(CC(O)(C3)C1)C2,i,·,·,·
COCCN1C(=O)[C@@H]2C[C@@H](CN2Cc2ccccc2)Oc2ccccc21,i,-30.1%[87.6 µM],3.3%[87.6 µM],23.4
FC(F)(F)c1cc(C(F)(F)F)c2ccc3nc(-c4nnco4)cn3c2n1,·,·,-9.8%,9.7
COc1ccc(-c2cc(-c3ccncc3)cn3cncc23)cc1,39.8µM*,?,-15.1%[87.6 µM],-12.6
CCn1ccc(C(=O)N2CCCN(S(C)(=O)=O)C(c3ccccc3)CC(=O)NCC2)n1 (stereo unspecified),i,-21.0%,7.7%,7.5
CCNC(=O)N1CC[C@H]2CC(=O)N([C@H](C(N)=O)C(C)C)CC[C@H]2C1,i,12.0%[87.6 µM],10.1%[87.6 µM],5.6
CC(C)N1CC[C@H](c2nnc(-c3cccnc3)o2)C1,?,13.5%[87.6 µM],-0.2%[87.6 µM],5.4
Cc1cc(S(=O)(=O)N[C@@H]2CN(C)C[C@H]2CN(C)C)ccc1Cl,i,-9.1%,17.1%,7.2
Cc1noc2c(-c3cccnc3NC3CCC(O)CC3)cc(-c3ccccc3)nc12 (stereo unspecified),?,-12.8%[87.6 µM],3.1%[87.6 µM],-7.2
CC(C)NC(=O)c1cc(-c2ccc(F)cc2)nc2c1cnn2C,·,·,·,-4.5
Cc1nn2c(nnc3c(=O)n(-c4ccccc4)ccc32)c1-c1ccccc1,i,·,·,·
Nc1ccc2nc(-c3ccc(O)cc3)sc2c1,i,1.26µM*,-2.0%,-16.7
Cc1ccc(CNC(=O)c2ccc3nccn3c2)o1,28.2µM*,27.0%[87.6 µM],1.8%[87.6 µM],-8.7
CC1(C(=O)NCC2CCCO2)CCc2cnc(NCc3ccccc3)nc21 (stereo unspecified),39.8µM*,-25.8%[87.6 µM],-0.4%[87.6 µM],1.7
Cc1ccc(Nc2ncncc2-c2nc(-c3ccccc3)no2)c(C)c1,i,-17.4%,2.6%,2.8
O=C(CNC(=O)c1ccccc1)NCc1nnc2ccc(-c3ccccc3)nn12,31.6µM*,-12.9%,-3.7%,4.3
COc1ccc(-c2cc3c(=O)n(CCNC(=O)c4ccco4)ccn3n2)cc1,?,26.4%,-8.5%,5.0
SMILES,KDM5B inh,SNCA expr inhib,SNCA viab count,IP6K1 inh
COc1ccc(-c2cc(-c3ccc4cn[nH]c4c3)cn3cncc23)cn1,10µM*,?,-6.7%[87.6 µM],-8.4
O=C(CSc1nc2ccc(NC(=O)c3ccccc3F)cc2s1)Nc1ccccc1,i,·,·,·
COCCN1CCC2(C1)CN(C)c1ccc(C(=O)NCCOc3ccccc3)cc12 (stereo unspecified),?,97.1%[87.6 µM],7.5%[87.6 µM],16.1
O=C(Nc1nn[nH]n1)c1ccc(Br)c(S(=O)(=O)N2CCOCC2)c1,i,·,·,·
Cc1cccc(N2C(=O)CSC23CCN(C(=O)C2CC2)CC3)c1,25.1µM*,-22.4%,8.4%,2.2
CCc1ccc(N2CC(c3noc(-c4cc(OC)c(OC)c(OC)c4)n3)CC2=O)cc1 (stereo unspecified),31.6µM*,?,-0.2%,-1.2
O=C(NC(CO)C(=O)O)OCc1ccccc1 (stereo unspecified),i,·,·,·
CN(C)c1ccc(C(=C2C=CC(=[N+](C)C)C=C2)c2ccc(N(C)C)cc2)cc1,·,?,?,-57.6*
O=C(Cn1cccc1-c1nc(-c2ccc3c(c2)OCO3)no1)N1CCCc2ccccc21,31.6µM*,18.4%,?,36.0
N#CC1CCN(C(=O)c2nc(-c3ccc(Cl)cc3Cl)c3ccccn23)CC1,28.2µM*,53.4%,-9.6%,20.4
COCCNC(=O)c1cc(-c2cnn(Cc3ccccc3)c2)cc2ncn(C)c12,35.5µM*,-1.1%[87.6 µM],2.1%[87.6 µM],10.0
CC(C)(C)c1ccccc1NC(=O)C1CCCC1,i,·,·,·
O=c1c2nc(-c3cccnc3)ccc2ncn1Cc1ccccc1,i,-0.9%[87.6 µM],3.4%[87.6 µM],-4.3
O=c1c2nc(Nc3cccnc3)ccc2ncn1-c1ccc(F)cc1F,i,-0.5%[87.6 µM],-1.3%[87.6 µM],3.4
Cc1cccc(NC(=O)NCC2Cn3cccc3C(=O)N2C)c1 (stereo unspecified),i,4.5%,0.1%,0.0
COc1cccc(-c2nc(-c3c(C)noc3C)cc3c2cc(C)n3CCN(C)C)c1,39.8µM*,21.3%[87.6 µM],-13.1%[87.6 µM],-11.8
CCc1ccccc1-n1nc(-c2c(C)nc3scc(CC(=O)NCC(C)C)n3c2=O)cc1C,?,2.5%,-1.9%,9.9
CN1C(=O)c2cccn2CC1CNC(=O)c1ccc2ccccc2n1 (stereo unspecified),·,5.9%,-10.0%,4.7
CN(C)C[C@@H]1CN(c2ccccn2)C[C@H]1NC(=O)c1ccsc1,22.4µM*,0.8%,6.5%,0.3
CCN(C)C(=O)CCc1c(C)nn(-c2ccccc2)c1Oc1ccccc1F,14.1µM*,-1.5%,-2.7%,-5.9
COc1ccccc1C(=O)N[C@@H]1CN(Cc2ccncc2)C[C@H]1CN(C)C,22.4µM*,-9.4%,-15.2%,25.8
COC(=O)c1ccccc1OC(=O)COc1c(C)cc(Br)cc1C,i,·,·,·
Cc1ccc(CNC(=O)C2(CCO)CCN(c3ncccn3)C2)o1 (stereo unspecified),28.2µM*,-22.3%,-6.2%,-0.3
CC(=O)Nc1cccc(C(=O)NCc2nnc3ccc(-c4ccc(C)cc4)nn23)c1,?,7.3%,-9.8%,7.5
O=C(NCCN1CCCCC1)c1nnn2cc(-c3ccccc3)[nH]c(=O)c12,i,-5.3%,-13.6%,-13.7
Cc1ccc(C(=O)N2CCC(N3CC4(CCCC4)C3c3ccccc3)CC2)cn1 (stereo unspecified),·,10.0%,2.3%,1.1
CCOc1ccc(NC(=O)c2cc(C)nc3ccc(C)cc23)cc1OCC,i,·,·,·
CCOC(=O)C1CCN(C(=O)Cn2nc(C)n3c(cc4c(OC)cccc43)c2=O)CC1,?,15.7%,7.2%,-22.1
